Measurements taken from the supplement of paper PMC7366291.
Where a name gives a salt, the structure may show the parent alone. ± gives the standard deviation or the standard deviation of the averaged measurements.

Key:
Conditions in all cases: 25 µM; exposure: 24-48 hpf
[1] = test system: Danio rerio Tg(wt1b:EGFP) embryo, pronephros; test: glomerular separation, fold change vs DMSO control; higher = glomeruli further apart (abnormal)
Summary of the method: (§1)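 Dechorionated Tg(wt1b:EGFP) zebrafish embryos were kept from 24 to 48 hpf at 28.5°C in HEPES-buffered E3 containing 0.003% PTU, 0.5% DMSO and 25 μM compound. The pronephroi were then imaged from the dorsal side in agarose-filled 96-well plates at 470 nm with 10 z-slices, and 16 reference points were placed by hand on maximum projections in Fiji so that a macro could calculate distances and angles. Values lying more than 2 SD from the mean of a feature were discarded. Every feature is given as a fold change against the mean of DMSO-treated embryos from the same day.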

[2] = test system: Danio rerio Tg(wt1b:EGFP) embryo, pronephros; test: glomerular width (mean of left and right), fold change vs DMSO control; higher = wider glomerulus
Summary of the method: as §1

[3] = test system: Danio rerio Tg(wt1b:EGFP) embryo, pronephros; test: fraction of imaged embryos annotated as normal kidney; higher = less nephrotoxic; extreme values may be limits of the assay
Summary of the method: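 From 24 to 48 hpf at 28.5°C, dechorionated Tg(wt1b:EGFP) zebrafish embryos in 12-well plates were kept in 5 mM HEPES-buffered E3 with 0.003% PTU, 0.5% DMSO and 25 μM compound. Pronephroi were imaged by widefield fluorescence at 470 nm and judged by eye from maximum projections. Reported is the proportion of embryos per treatment in the normal-kidney category.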

[4] = test system: Danio rerio Tg(wt1b:EGFP) embryo, pronephros; test: pronephric angle neck segment to proximal convoluted tubule (mean of left and right), fold change vs DMSO control; higher = larger pronephric angle
Summary of the method: as §1

COc1cc2nc(N3CCN(C(=O)C4COc5ccccc5O4)CC3)nc(N)c2cc1OC (stereo not given) [Doxazosin mesylate]
glomerular separation [1]: 0.958 ± 0.6
glomerular width [2]: 0.965 ± 0.026
fraction of imaged embryos annotated as normal kidney [3]: 1
pronephric angle neck segment [4]: 1.007 ± 0.003

O=C(NCCN1CCOCC1)c1ccc(Cl)cc1 [Moclobemide]
glomerular separation [1]: 0.89 ± 0.26
glomerular width [2]: 1.01 ± 0.088
fraction of imaged embryos annotated as normal kidney [3]: 0.833
pronephric angle neck segment [4]: 0.969 ± 0.011

OC(c1cc(C(F)(F)F)nc2c(C(F)(F)F)cccc12)C1CCCCN1 (stereo not given) [Mefloquine hydrochloride]
glomerular separation [1]: 1.17 ± 0.51
glomerular width [2]: 1.01 ± 0.019
fraction of imaged embryos annotated as normal kidney [3]: 0.667
pronephric angle neck segment [4]: 1.017 ± 0.0068

CCc1cccc2c3c([nH]c12)C(CC)(CC(=O)O)OCC3 (stereo not given) [Etodolac]
glomerular separation [1]: 1.66 ± 0.82
glomerular width [2]: 0.954 ± 0.025
fraction of imaged embryos annotated as normal kidney [3]: 0.636
pronephric angle neck segment [4]: 1.13 ± 0.055

Cc1c(NC(=O)c2cccnc2)c(=O)n(-c2ccccc2)n1C [Nifenazone]
glomerular separation [1]: 0.806 ± 0.28
glomerular width [2]: 1.03 ± 0.014
fraction of imaged embryos annotated as normal kidney [3]: 0.833
pronephric angle neck segment [4]: 1 ± 0.023

CN(C)[C@@H]1C(O)=C(C(N)=O)C(=O)[C@@]2(O)C(O)=C3C(=O)c4c(O)cccc4[C@@](C)(O)[C@H]3C[C@@H]12 [Tetracycline hydrochloride]
glomerular separation [1]: 1.33 ± 0.62
glomerular width [2]: 1.06 ± 0.042
fraction of imaged embryos annotated as normal kidney [3]: 0.778
pronephric angle neck segment [4]: 0.9721 ± 0.0096

C[C@](N)(Cc1ccc(O)c(O)c1)C(=O)O [Methyldopa (L,-)]
glomerular separation [1]: 1.03 ± 0.18
glomerular width [2]: 1.02 ± 0.081
fraction of imaged embryos annotated as normal kidney [3]: 0.909
pronephric angle neck segment [4]: 1.001 ± 0.0027

CCOc1ccc2c(c1)C(C)=CC(C)(C)N2 [Ethoxyquin]
glomerular separation [1]: 0.864 ± 0.31
glomerular width [2]: 1.04 ± 0.039
fraction of imaged embryos annotated as normal kidney [3]: 0.75
pronephric angle neck segment [4]: 0.975 ± 0.044

NNCCc1ccccc1 [Phenelzine sulfate]
glomerular separation [1]: 0.964 ± 0.27
glomerular width [2]: 1.04 ± 0.016
fraction of imaged embryos annotated as normal kidney [3]: 0.833
pronephric angle neck segment [4]: 0.93 ± 0.067

COc1cc2c(cc1OC)C(=O)C(CC1CCN(Cc3ccccc3)CC1)C2 (stereo not given) [Donepezil hydrochloride]
glomerular separation [1]: 0.812 ± 0.32
glomerular width [2]: 1.13 ± 0.082
fraction of imaged embryos annotated as normal kidney [3]: 0.833
pronephric angle neck segment [4]: 0.9843 ± 0.0083
